According to PubChem BioAssay AID1578 (Sanford-Burnham Center for Chemical Genomics, 2009):
Screen size: about 290,000 compounds; about 3,000 (1%) were called active. The sample as a whole holds a higher share of actives than the screen did. A number with no mark means an inactive call. Cut-off read from the data, not from the text of the source: active = inhibition mostly above about 36% (no sharp cut-off); inactive = mostly below about 34%.

Assay: inhibition of NOD1-driven NF-kB reporter – cell-based, luminescence, uHTS, primary screen (AID 1578);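 note: HEK-293T reporter cells stimulated with the NOD1 agonist gamma-tri-DAP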
Conditions: NOD1-driven NF-kB luciferase reporter cells, at 4 µM, active compounds read high

Row | SMILES | inhibition
1 | CCSc1nnc(NC(=O)c2cc(C)on2)s1 | -22.4%
2 | COC(=O)c1ccc(CSc2cc(C)c3cccc(C)c3n2)o1 | -10.2%
3 | CC(NC(=O)C1CC=CCC1C(=O)O)C1CC2CCC1C2 (stereo not drawn) | -30.7%
4 | CN(C)c1ccc(NC(=O)c2cnsn2)cc1 | 65.7% (active)
5 | COc1ccc(CCCC(=O)N/N=C/c2ccccc2OC)cc1 | -14.1%
6 | CCOC(=O)C1C(=O)NC(c2ccccc2)=NC1c1cccc(Br)c1 (stereo not drawn) | -36.5%
7 | CC(C)n1cc(CN2CCC(n3nccc3NC(=O)CCCc3ccccc3)CC2)cn1 | -24.8%
8 | CC/C=C/C(=O)N1CC2(CC(c3cccc(NC(=O)c4ccccc4)c3)=NO2)C[C@@H]1C(N)=O (stereo partly drawn) | 20.5%
9 | C=CCNC(=O)C1CCN(c2c([N+](=O)[O-])cc(C(F)(F)F)cc2[N+](=O)[O-])CC1 | 2.2%
10 | Cc1ccc(OCCCCNC2CCCC(C)C2C)c(C)c1 (stereo not drawn) | -22.2%
11 | COc1ccc(CN(C)C(=O)c2cnc(OC)cc2C(F)(F)F)c(OC)c1 | 1%
12 | C=CCC1(CC=C)CCCN1C(=O)c1cc(COc2ccc(F)c(F)c2)on1 | -18.8%
13 | COc1ccc(-c2cnc(N)nc2-c2ccc(OCc3ccccc3)cc2O)cc1 | -0.9%
14 | Cc1cccc(-c2nc(CS(=O)CC(=O)NC(C)CCc3ccccc3)c(C)o2)c1 (stereo not drawn) | 20.6%
15 | O=C(NC(=S)N(CCc1ccccc1)CCc1ccccc1)c1ccco1 | 97.6% (active)
16 | O=C(NCc1cccnc1)c1ccc(-c2ccc(Cl)cc2)o1 | -19.4%
17 | O=c1ccnc(SCCC(F)=C(F)F)[nH]1 | -43.9%
18 | O=C(/C=C/c1ccccc1Br)c1ccc2c(c1)OCO2 | -20%
19 | NC(=O)C1CCN(C(=O)c2ccc3c(c2)S(=O)(=O)c2ccccc2C3=O)CC1 | 1.2%
20 | Cc1ccc2cc(CCl)c(Cl)nc2c1 | 50.2% (active)
21 | Cc1ccc(C(=O)NS(=O)(=O)c2ccc(N=NN(C)C)cc2)cc1 | 46.6% (active)

Row | SMILES | inhibition
22 | Cc1cccn2cc(-c3cc4ccccc4oc3=O)nc12 | -21.9%
23 | Cc1ccc(Cn2c(S(=O)(=O)O)nc3ccccc32)cc1 | -25.7%
24 | O=C(C/C=N\OCc1ccc(Cl)cc1Cl)Nc1ccccc1 | -17%
25 | O=C(CCC(=O)Nc1ccccc1Cl)NNC(=S)Nc1ccccc1C(F)(F)F | -30.7%
26 | Cc1cccc(NC(=S)NNc2ncc(C(F)(F)F)cc2Cl)c1 | 34.9%
27 | O=C(Nc1ccc(Cc2ccncc2)cc1)c1ccc(S(=O)(=O)N2CCOCC2)cc1 | 31.5%
28 | O=C(C/C=N/OCc1ccc(Cl)cc1Cl)c1ccc(Cl)cc1 | 19.3%
29 | O=C(NCCc1ccccc1)c1cc2ncc(Br)cn2n1 | -28.5%
30 | CCn1nc([N+](=O)[O-])c(C(C#N)c2nc3ccccc3n2C)c(Cl)c1=O (stereo not drawn) | 32%
31 | O=C(Nc1ccc(Cl)cc1)N(Cc1nc2ccccc2c(=O)[nH]1)Cc1cccs1 | 99.1% (active)
32 | O=C(O)CSc1c2c(nc3cc(C(=O)NCCN4CCOCC4)ccc13)CCC2 | 91.8% (active)
33 | CCCc1cc(=O)[nH]c(SCC(=O)NCCC2=CCCCC2)n1 | -16.8%
34 | O=C(NC(CO)c1ccccc1)c1ccco1 (stereo not drawn) | 3%
35 | O=C(O)CSc1nnc(CSc2nc3ccccc3s2)n1-c1ccccc1 | -26.6%
36 | CCn1c(=O)c(C(C)=O)c(O)c2ccccc21 | -17%
37 | CC(=O)n1cc(CO)c2ccccc21 | -5.2%
38 | Cc1ccc(OCC(=O)NCCN2CCOCC2)cc1C | -3.4%
39 | COc1ccc(-n2c(Cc3cccn3C)nnc2SCC(=O)Nc2ccccc2C)cc1 | 57% (active)
40 | COCc1cc(N2CCOCC2)nc(SCc2ccc(Cl)cc2)n1 | 52.1% (active)
41 | O=C(NCC1CCCO1)c1cccc(Oc2ccc([N+](=O)[O-])cc2)c1 (stereo not drawn) | -20.6%
42 | O=C(NCCc1csc(-c2ccccc2)n1)c1c(F)cccc1Cl | -7.4%

Row | SMILES | inhibition
43 | O=[N+]([O-])c1ccc2ncnc(Nc3ccc4c(c3)OCCO4)c2c1 | 65.2% (active)
44 | CCNCc1cc(Cl)cc(OC)c1OC(C)C | 17.6%
45 | O=C(COC(=O)CCC(=O)c1ccc(F)cc1)Nc1ccc(N2CCOCC2)cc1 | -6.3%
46 | O=C(NCCNC(=O)c1ccccc1F)c1ccccn1 | -8.2%
47 | O=C(CNC(=O)c1cccs1)NCCN1CCN(Cc2ccccc2)CC1 | -22.6%
48 | Cc1ccccc1NS(=O)(=O)c1ccc(OCC(=O)NCc2ccco2)cc1 | -20.7%
49 | Cc1cccc(Cc2cnc(NC(=O)c3ccc(C)o3)s2)c1 | -34.8%
50 | N#CCCn1c(SCC(=O)NCc2ccco2)nc2ccccc21 | -13.3%
51 | COc1ccccc1Oc1ccnc2cc(Cl)ccc12 | 27.5%
52 | COc1ccccc1-n1nnnc1S(=O)(=O)Cc1ccc(Cl)cc1 | 102%
53 | COc1cc(C(=O)OCC(=O)Nc2cc(C)on2)ccc1OCc1ccccc1Cl | -69.5%
54 | Cc1cc2oc(=O)cc(Cn3ccnc3)c2cc1Cl | 0.9%
55 | CC(O)CNc1ncnc2cc(-c3ccc(F)cc3)sc12 (stereo not drawn) | -11.1%
56 | CCCn1c2ccccc2c2cnn(CC(=O)NC3CCCCC3)c(=O)c21 | -26.9%
57 | Cc1ccccc1NC1=CC(=O)CC(C)(C)C1 | 1.1%
58 | C=CCNC(=O)/C(C#N)=C/c1ccc2c(c1)OCCO2 | -33.6%
59 | O=C(NCCc1ccccc1)C(c1cccs1)N(C(=O)c1csnn1)C1CC1 (stereo not drawn) | -15.8%
60 | O=c1[nH]ncc2c3ccccc3n(Cc3ccccc3)c12 | 36.5%
61 | COc1ccc(-c2cc(-c3ccccc3)c(C#N)c(S(C)(=O)=O)n2)cc1 | 19.6%
62 | CN(c1ccccc1)c1ccc(/C=C(\C#N)c2nnc3n2CCCCC3)cc1[N+](=O)[O-] | 78.8% (active)
63 | Cc1c(C)c2ccc(O)c(CN3CCCC3)c2oc1=O | 15.3%
